The text below walks through data of PubChem BioAssay (Tox21).

Inconclusive results are not listed. Activity calls are given as the source filed them. Unless noted, calls come from the whole dose curve.

A short description of test [1]: Nuclear factor erythroid 2-related factor 2/antioxidant responsive element (Nrf2/ARE) small molecule agonists: qHTS cell viability counter screen in human keratinocytes (AID 1919968; active = well fitted curve in the direction sought with a large enough effect in the repeat runs; an effect the other way counts as inactive or inconclusive; note: nearly all actives have a fitted effect of over 55% in size; note: potency is the fitted concentration of half-maximal effect). An outline of the steps:
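Cells of the KeratinoSens line were plated at 1,500 per well and left for 5 h before compound transfer from DMSO stocks. After a 23 h incubation (37 C, 5% CO2), CellTiter-Fluor was added. Signal was taken as fluorescence intensity 1 h later.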
On the technique in general: qHTS replaces the single test concentration by a dilution series.

For test [2], the target named is KiSS-1 receptor (Homo sapiens) (UniProt Q969F8). As to the kind of experiment: Human kisspeptin (KISS1R) small molecule agonists, calcium flux assay in KISS1R-HEK293 cells (AID 1920064; active = well fitted curve in the direction sought with a large enough effect in the repeat runs; an effect the other way counts as inactive or inconclusive). The gist of the method: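 Cell line: HEK293, stable human KISS1R. Dye loading 1 h at 37 C after 18 h culture. Read: kinetic fluorescence, 480/540 nm, 3 min at 1 s intervals.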
KiSS-1 receptor (Homo sapiens), sequence (Q969F8 whole entry, looked up): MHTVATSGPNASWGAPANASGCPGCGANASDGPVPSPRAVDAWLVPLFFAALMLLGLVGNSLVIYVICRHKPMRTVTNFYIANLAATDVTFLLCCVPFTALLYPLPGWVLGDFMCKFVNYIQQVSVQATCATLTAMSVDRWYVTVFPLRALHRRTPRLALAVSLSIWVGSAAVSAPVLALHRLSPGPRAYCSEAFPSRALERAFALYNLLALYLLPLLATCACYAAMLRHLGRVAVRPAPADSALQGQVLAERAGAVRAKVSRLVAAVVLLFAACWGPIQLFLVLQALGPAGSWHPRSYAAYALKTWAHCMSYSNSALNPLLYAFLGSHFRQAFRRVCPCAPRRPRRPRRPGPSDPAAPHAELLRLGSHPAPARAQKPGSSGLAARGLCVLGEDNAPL
For orientation: Calcium flux is commonly read through the fluorescence of an indicator in the cells.

A short description of test [3]: G protein-coupled receptor (GPCR) small molecule agonists, calcium flux assay: HEK293 wild type cell line counter screen (AID 1920065). An outline of the steps:
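Tox21 10K compounds, 15 concentrations each in triplicate, pin-transferred in DMSO onto dye-loaded cells; kinetic read at 480/540 nm for 3 min, 1 s intervals.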

Test [4] can be described thus: p53 small molecule agonists, cell-based qHTS assay with human liver microsomes (AID 1963577).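 Note: p53 response element beta-lactamase reporter cells with liver microsomes plus NADPH.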 An outline of the steps: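 p53RE-bla cells; 5 h settle, 37 C/5% CO2; cpd + HLM 0.5 mg/mL + NADPH 0.5 mg/mL (final); 16 h 37 C; LiveBLAzer 2 h RT dark; fluorescence readout.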
The nature of test [5]: p53 small molecule agonists, cell-based qHTS assay with rat liver microsomes (AID 1963578). The gist of the method:
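Rat liver microsome activation: microsomes 0.5 mg/mL, NADPH 0.5 mg/mL final; p53RE-bla cells, 16 h 37 C; LiveBLAzer readout, 2 h RT dark.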

Test [6] can be described thus: p53 small molecule agonists, cell-based qHTS assay with rat liver microsomes: qHTS cell viability counter screen (AID 1963580). Note: nearly all actives have a fitted effect of over 45% in size. The gist of the method: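 After the beta-lactamase ratio was read, CellTiter-Glo was added to the same wells and luminescence measured at 30 min; cells had been treated 16 h at 37 C with compounds, rat liver microsomes and NADPH (0.5 mg/mL final each).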

Test [7] can be described thus: p53 small molecule agonists, cell-based qHTS assay: qHTS cell viability counter screen (AID 1963581). Note: nearly all actives have a fitted effect of over 45% in size. The gist of the method: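 ATP content measured by luminescence in HCT-116 p53RE-bla cells treated 16 h at 37 C, same wells as the reporter screen.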
Test [8] in a line: p53 small molecule agonists, cell-based qHTS assay (AID 1963582; active = well fitted activation curve with a large enough effect in the signal ratio in the repeat runs, not every such curve was filed as active; the % refers to the signal ratio). An outline of the steps: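 16 h compound exposure (37 C) of p53 response element–bla cells, preceded by 5 h recovery at 37 C/5% CO2; read-out via LiveBLAzer B/G FRET substrate, 2 h RT, fluorescence intensity.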
For test [9], the target named is 5-hydroxytryptamine receptor 2A (Homo sapiens) (UniProt P28223). As to the kind of experiment: 5-hydroxytryptamine receptor 2A (HTR2A) small molecule antagonists, cell-based qHTS assay (AID 1963586). Note: nearly all actives have a fitted effect of over 45% in size. The gist of the method: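 CHO cells stably expressing human HTR2A were plated for 18 h at 37 C, then loaded with calcium dye for 1 h. Compounds were preincubated 5 min at room temperature before DOI (4 nM solution) was added. Kinetic fluorescence was read for 3 min.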
5-hydroxytryptamine receptor 2A (Homo sapiens), sequence (P28223 whole entry, looked up): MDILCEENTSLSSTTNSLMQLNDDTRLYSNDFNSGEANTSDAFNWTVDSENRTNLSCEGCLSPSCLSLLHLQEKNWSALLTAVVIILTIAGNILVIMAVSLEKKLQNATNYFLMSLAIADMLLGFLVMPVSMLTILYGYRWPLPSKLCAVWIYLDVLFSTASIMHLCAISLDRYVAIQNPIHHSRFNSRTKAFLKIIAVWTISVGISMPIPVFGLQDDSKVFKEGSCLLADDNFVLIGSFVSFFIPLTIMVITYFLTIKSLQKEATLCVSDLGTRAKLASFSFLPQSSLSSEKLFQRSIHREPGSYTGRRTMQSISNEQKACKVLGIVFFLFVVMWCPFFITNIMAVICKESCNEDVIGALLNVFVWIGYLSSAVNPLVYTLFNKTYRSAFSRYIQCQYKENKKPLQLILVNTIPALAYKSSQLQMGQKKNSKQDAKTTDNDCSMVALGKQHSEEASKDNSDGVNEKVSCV

The target is the same in test [10]. As to the kind of experiment: 5-hydroxytryptamine receptor 2A (HTR2A) small molecule agonists, cell-based qHTS assay (AID 1963587). Note: nearly all actives have a fitted effect of over 30% in size. The gist of the method: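 CHO cells stably expressing human HTR2A, plated 18 h, loaded with calcium dye 1 h at 37 C. Agonist mode: compounds added and intracellular calcium fluorescence recorded kinetically for 2 min at 1 sec intervals.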

Test [11] concerns the target Muscarinic acetylcholine receptor M1 (Homo sapiens) (UniProt P11229). As to the kind of experiment: Cholinergic receptor muscarinic 1 (CHRM1) small molecule antagonists, cell-based qHTS assay (AID 1963588). Note: nearly all actives have a fitted effect of over 40% in size. Note: potency is the fitted concentration of half-maximal effect. The gist of the method: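 Compounds were tested at 15 concentrations in three independent runs. Dye-loaded CHRM1-CHO cells were exposed 5 min at room temperature before stimulation by acetylcholine added at 50nM. Intracellular calcium was read kinetically on FDSS for 3 min.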

Test [12] concerns the target Beta-2 adrenergic receptor (Homo sapiens) (UniProt P07550). Description: Adrenergic beta2 receptor (ADRB2) small molecule antagonists, cell-based qHTS assay (AID 1963592). Note: series mostly up to about 92 µM; nearly all actives have a fitted effect of over 50% in size. The gist of the method:
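Assay format: CHO-ADRB2 cells, 18-20hr seeding at 37C/5% CO2, then compound plus 1nM isoproterenol agonist mix for 0.5hr RT. Homogeneous time-resolved fluorescence cAMP detection after 1hr, expressed as 665/615 nm ratio.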

For test [13] the target is unchanged. As to the kind of experiment: Adrenergic beta2 receptor (ADRB2) small molecule agonists, cell-based qHTS assay (AID 1963593).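 Note: CHO cells stably overexpressing human ADRB2.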 The gist of the method:
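CHO cells stably over-expressing ADRB2 were plated overnight at 37C, then dosed with compounds plus a stimulation mix containing 100uM IBMX and 25uM Ro-20-1724 for 0.5hr at room temperature. cAMP was measured by HTRF competition, 1hr.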

In test [14] the target is D(2) dopamine receptor (Homo sapiens) (UniProt P14416). As to the kind of experiment: Dopamine D2 receptor (DRD2) small molecule agonists, cell-based qHTS assay (AID 1963594). Note: nearly all actives have a fitted effect of over 35% in size. An outline of the steps: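 HEK293 cells stably expressing human DRD2, pre-treated with PDE inhibitor Ro20-1724 (0.1 mM final) and compound 10 min at room temperature, then stimulated with NKH477 (200nM […]) for 30 min. cAMP read by HTRF (665/620 nm).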
D(2) dopamine receptor (Homo sapiens), sequence (P14416 whole entry, looked up): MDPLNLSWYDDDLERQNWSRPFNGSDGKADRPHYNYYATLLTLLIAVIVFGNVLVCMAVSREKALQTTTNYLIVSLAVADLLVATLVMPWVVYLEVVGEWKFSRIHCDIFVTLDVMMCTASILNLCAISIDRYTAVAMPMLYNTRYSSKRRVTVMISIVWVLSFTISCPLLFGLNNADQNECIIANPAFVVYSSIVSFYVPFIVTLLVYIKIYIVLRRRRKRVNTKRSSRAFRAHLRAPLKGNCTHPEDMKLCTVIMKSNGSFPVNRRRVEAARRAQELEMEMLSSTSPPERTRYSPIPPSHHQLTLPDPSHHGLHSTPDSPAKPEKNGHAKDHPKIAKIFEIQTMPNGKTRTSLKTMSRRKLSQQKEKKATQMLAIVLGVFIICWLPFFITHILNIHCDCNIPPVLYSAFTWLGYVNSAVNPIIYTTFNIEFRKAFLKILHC

Test [15] in a line: p53 small molecule agonists, cell-based qHTS assay with human liver microsomes: qHTS cell viability counter screen (AID 1963579). Note: nearly all actives have a fitted effect of over 45% in size. An outline of the steps: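 Luminescent CellTiter-Glo read-out, 30 min at room temperature, gauged cytotoxicity in p53RE-bla cells exposed 16 h at 37 C to DMSO-dissolved compounds with metabolic activation by human liver microsomes and NADPH, each 0.5 mg/mL final.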

Test [16] can be described thus: cAMP Responsive Elements (CRE) small molecule agonists, cell-based qHTS assay (AID 1963590). The gist of the method: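 HEK 293T cells stably bearing CRE-bla were plated at 2,000 cells per well and rested 18 h. Compounds, positive controls or DMSO were added for 3 h at 37 C. LiveBLAzer B/G substrate was then loaded for 2 h at room temperature.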
Test [17] in a line: cAMP Responsive Elements (CRE) small molecule antagonists, cell-based qHTS assay (AID 1963591; active = well fitted inhibition curve with a large enough effect in the signal ratio in the repeat runs, not every such curve was filed as active; the % refers to the signal ratio). An outline of the steps:
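First, CRE-bla HEK293T cells settled 18 h at 37 C. Next, compound and 0.25 uM final NKH477 were applied for 3 h. Last, LiveBLAzer B/G substrate was loaded for 2 h at room temperature.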

Test [18] addresses D(2) dopamine receptor (Homo sapiens) (UniProt P14416). Description: Dopamine D2 receptor (DRD2) small molecule antagonists, cell-based qHTS assay (AID 1963595; active = well fitted inhibition curve with a large enough effect in the signal ratio in the repeat runs, with a control signal flat; the % refers to the signal ratio). An outline of the steps: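 In this cell-based antagonist screen, compounds act for 10 min at room temperature before a 30 min challenge with 12 nM quinpirole and 200 nM NKH477. cAMP is quantified by HTRF competition in DRD2-HEK293 cells containing 0.1 mM Ro20-1724.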

In test [19] the target is Muscarinic acetylcholine receptor M1 (Homo sapiens) (UniProt P11229). As to the kind of experiment: Cholinergic receptor muscarinic 1 (CHRM1) small molecule agonists, cell-based qHTS assay (AID 1963589). Note: nearly all actives have a fitted effect of over 35% in size. The gist of the method: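 Homogeneous fluorescence calcium flux, agonist mode. Human M1-expressing CHO cells; compound dosed at 15 concentrations, three independent runs; signal sampled every 1 sec.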
Muscarinic acetylcholine receptor M1 (Homo sapiens), sequence (P11229 whole entry, looked up): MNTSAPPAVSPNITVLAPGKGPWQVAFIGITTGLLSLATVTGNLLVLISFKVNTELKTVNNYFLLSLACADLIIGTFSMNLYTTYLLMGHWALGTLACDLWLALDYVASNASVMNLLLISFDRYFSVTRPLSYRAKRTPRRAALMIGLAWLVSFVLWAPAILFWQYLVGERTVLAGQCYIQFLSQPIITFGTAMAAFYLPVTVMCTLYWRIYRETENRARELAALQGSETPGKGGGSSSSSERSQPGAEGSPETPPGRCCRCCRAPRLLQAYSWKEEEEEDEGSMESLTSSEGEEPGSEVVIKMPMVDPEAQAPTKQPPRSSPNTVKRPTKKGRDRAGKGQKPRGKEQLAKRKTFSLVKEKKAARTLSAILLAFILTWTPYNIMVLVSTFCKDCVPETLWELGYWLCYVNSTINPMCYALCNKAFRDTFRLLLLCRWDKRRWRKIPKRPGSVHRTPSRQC

Test [20] has as its target Gonadotropin-releasing hormone receptor (Homo sapiens) (UniProt P30968). Description: Human gonadotropin-releasing hormone receptor (GnRHR) small molecule agonists, calcium flux assay in GnRHR-HEK293 cells (AID 1920063). Note: nearly all actives have a fitted effect of over 35% in size. An outline of the steps: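 Compounds dissolved in DMSO are pin-transferred onto dye-loaded GnRHR-HEK293 cells, which were seeded 18 h before at 37 C/5% CO2. Calcium signal is read as fluorescence intensity at 1 s intervals for 3 min.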

Beta-2 adrenergic receptor (Homo sapiens), sequence (P07550 whole entry, looked up): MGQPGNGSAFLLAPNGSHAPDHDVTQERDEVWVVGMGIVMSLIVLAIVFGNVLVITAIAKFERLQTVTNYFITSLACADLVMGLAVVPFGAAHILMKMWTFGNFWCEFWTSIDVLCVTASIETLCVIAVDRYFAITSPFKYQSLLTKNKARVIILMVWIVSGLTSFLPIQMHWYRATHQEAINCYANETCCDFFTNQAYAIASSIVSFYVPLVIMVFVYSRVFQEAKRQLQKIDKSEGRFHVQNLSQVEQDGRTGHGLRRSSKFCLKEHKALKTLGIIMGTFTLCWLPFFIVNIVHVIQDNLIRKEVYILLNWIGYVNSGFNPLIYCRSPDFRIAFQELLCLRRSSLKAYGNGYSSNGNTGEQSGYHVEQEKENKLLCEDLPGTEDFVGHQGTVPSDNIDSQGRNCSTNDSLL
Gonadotropin-releasing hormone receptor (Homo sapiens), sequence (P30968 whole entry, looked up): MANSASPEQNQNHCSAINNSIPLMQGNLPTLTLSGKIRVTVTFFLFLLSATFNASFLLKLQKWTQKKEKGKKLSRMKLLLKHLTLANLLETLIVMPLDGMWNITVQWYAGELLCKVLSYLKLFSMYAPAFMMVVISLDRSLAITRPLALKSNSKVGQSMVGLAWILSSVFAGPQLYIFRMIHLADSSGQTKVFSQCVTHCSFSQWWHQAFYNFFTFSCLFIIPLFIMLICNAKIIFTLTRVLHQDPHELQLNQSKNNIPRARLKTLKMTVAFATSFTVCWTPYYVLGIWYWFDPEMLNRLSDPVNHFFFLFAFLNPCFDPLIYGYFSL

As for `C[C@]12CC[C@H]3[C@@H](CCC4=CC(=O)CC[C@@]43C)[C@@H]1CC[C@@H]2C(=O)CO`, the Potency result in test [1], in test [2], in test [3], in test [4], in test [5] and in test [6] was “inactive” throughout. For the same compound, the Potency entry in test [7], in test [8], in test [9], in test [10], in test [11] and in test [12] was “inactive” each time. The Potency result in test [13] and in test [14] was “inactive” throughout.

`CCCCC(CC)COC(C)=O` (configuration not stated): the Potency result in test [1], in test [2], in [3], in test [15], in test [6] and in [7] was “inactive” each time. Further, the Potency result in [9], in [10], in test [11], in [16], in [17] and in test [12] was “inactive” throughout. Also, the Potency result in test [13], in [14] and in test [18] was “inactive” in each case.

Consider `CC(=O)OC[C@H]1O[C@@H](OC(C)=O)[C@H](OC(C)=O)[C@@H]1OC(C)=O`, for which the Potency entry in test [1], in test [2], in test [3], in test [4], in [5] and in test [15] was “inactive” throughout. Also, the Potency entry in test [6], in [7], in test [9], in test [10], in [11] and in test [19] was “inactive” throughout. Besides, the Potency entry in test [16], in test [13], in [14] and in test [18] was “inactive” in each case.

Turning to `c1ccc2sc(SSN3CCOCC3)nc2c1`, the Potency in test [1] was 30.6 µM (active). Besides, the Potency result in [2], in test [3], in [15], in test [6], in [7] and in test [9] was “inactive” in each case. Moreover, the Potency entry in [11], in [19], in test [16], in test [17], in [12] and in test [13] was “inactive” in each case. The Potency result in test [14] and in test [18] was “inactive” in each case.

As to `CNCCCC12CCC(c3ccccc31)c1ccccc12`, the Potency in test [1] is 54.5 µM (active). Further, the Potency result in test [2], in [3], in test [4], in [5], in [15] and in test [6] was “inactive” throughout. For the same compound, the Potency entry in test [7], in test [8], in test [16], in [17], in test [14] and in test [18] was “inactive” in each case.

With `CO[C@@]1(NC(=O)C(C(=O)O)c2ccc(O)cc2)C(=O)N2C(C(=O)O)=C(CSc3nnnn3C)CO[C@@H]21` (some centres not stated), the Potency entry in [1], in [2], in test [3], in [4], in test [5] and in test [6] was “inactive” each time. For the same compound, the Potency result in test [7], in test [8], in [9], in test [10], in [11] and in [19] was “inactive” throughout. For the same compound, the Potency result in test [16], in test [17], in test [12], in test [13], in test [14] and in test [18] was “inactive” throughout.

Take `CCN1C(=O)c2ccccc2C1Nc1ccc(OCCN2CCCCC2)cc1` (configuration not stated): the Potency result in test [1], in test [20], in test [2], in test [3], in test [4] and in test [5] was “inactive” each time. The Potency result in [15], in [6], in [7], in test [8], in test [9] and in [10] was “inactive” each time. Also, the Potency result in test [19], in [16], in test [17], in test [12], in test [13] and in test [14] was “inactive” throughout. Further, the Potency result in test [18] was “inactive”. For the same compound, the Potency in [11] is 3.65 µM (active).

As for `O=C(O)CC(=O)O`, the Potency result in test [1], in [2], in test [4], in [5], in test [15] and in test [6] was “inactive” each time. In addition, the Potency result in test [8], in [9], in test [10], in test [11], in [19] and in test [16] was “inactive” each time. Besides, the Potency result in [17], in test [12], in [14] and in test [18] was “inactive” in each case.
